ChEMBL document CHEMBL4513146, “CO-ADD screening of Karazin Kharkiv National University (Ukraine) compounds”
Potency and affinity values are given separately.

Tests used:
Staphylococcus aureus = details: Concentration 32 ug.mL-1;; ASSAY_TEST Inhibition of Bacterial Growth; detection method Absorption (OD600); MEDIA CAMHB; plate type 384well; NBS; CORNING #3640; time 18 hr
Escherichia coli = details: Concentration 32 ug.mL-1;; ASSAY_TEST Inhibition of Bacterial Growth; detection method Absorption (OD600); MEDIA CAMHB; plate type 384well; NBS; CORNING #3640; time 18 hr

| Structure (SMILES) | Inhibition (Staphylococcus aureus) [%] | Inhibition (Escherichia coli) [%] |
| --- | --- | --- |
| O=S(=O)(c1ccc2nncn2c1)N(Cc1cc(F)cc(F)c1)c1cc(F)cc(F)c1 | -5.61 | -4.65 |
| O=C(CSc1nnc2c(=O)n(-c3ccc(F)cc3)ccn12)c1ccccc1Cl | 19.94 | -2.26 |
| O=c1n(Cc2ccccc2F)nc2ccc(S(=O)(=O)N3CCCCCC3)cn12 | 2.98 | -8.1 |
| COc1cccc(-n2ccn3c(=O)n(Cc4ccc([N+](=O)[O-])cc4)nc3c2=O)c1 | 7.57 | -2.91 |
| O=C(Cn1nc2ccc(SCc3ccc(Cl)cc3)nn2c1=O)NC1CCCCC1 | 0.02 | -9.74 |
| Cc1nnc2c(=O)n(CC(=O)Nc3ccc(Cl)cc3)c3ccccc3n12 | 6.71 | 2.85 |
| CCOc1ccc(-n2ccn3c(SCC(=O)c4cccc(OC)c4)nnc3c2=O)cc1 | 10.49 | -5.2 |
| Cc1ccc(-c2ccc3nn(CC(=O)Nc4c(C)cccc4C)c(=O)n3n2)cc1C | -0.95 | -11.36 |
| CCc1nnc2c(=O)n(CC(=O)Nc3ccc(C#N)cc3)c3ccccc3n12 | 12.29 | -5.97 |
| O=C(CSc1nnc2c(=O)n(-c3ccc(Br)cc3)ccn12)Nc1cccc(F)c1 | 9.13 | -1.52 |
| O=c1c2sccc2n2c(=O)n(Cc3cccc(Cl)c3)nc2n1Cc1cccs1 | 18.24 | -5.83 |
| Cc1cc(C)cc(Oc2nccn3c(=O)n(CC(=O)Nc4ccc(Cl)cc4F)nc23)c1 | 18.94 | 4.01 |
